Measured values as given in PubChem BioAssay (EPA / NIEHS).
Records with an inconclusive call do not appear. Activity calls are given as the source filed them. How the source made its calls: active means hit-call score of the fitted dose curve at least 0.9, where 1 is the maximum; inconclusive means response in the unintended direction; inactive means score below 0.9.

target: Androgen receptor (Homo sapiens) (UniProt P10275); experiment: ATG_AR_TRANS: Attagene TRANS-FACTORIAL HepG2 Assay for human Androgen Receptor (AR) (AID 2282973); conditions: HepG2 Attagene TRANS-FACTORIAL AR reporter transcription
Procedure, shortened: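 Transcriptional activity of an exogenous AR–Gal4 fusion read as GAL4-UAS reporter transcript levels in transfected human HepG2 cells after 24 h dosing. Detection via RT-PCR, 6-FAM labelling, HpaI digest and capillary electrophoresis; increase over DMSO baseline.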

Androgen receptor (Homo sapiens), sequence (P10275 whole entry, looked up, the tested form may be a part): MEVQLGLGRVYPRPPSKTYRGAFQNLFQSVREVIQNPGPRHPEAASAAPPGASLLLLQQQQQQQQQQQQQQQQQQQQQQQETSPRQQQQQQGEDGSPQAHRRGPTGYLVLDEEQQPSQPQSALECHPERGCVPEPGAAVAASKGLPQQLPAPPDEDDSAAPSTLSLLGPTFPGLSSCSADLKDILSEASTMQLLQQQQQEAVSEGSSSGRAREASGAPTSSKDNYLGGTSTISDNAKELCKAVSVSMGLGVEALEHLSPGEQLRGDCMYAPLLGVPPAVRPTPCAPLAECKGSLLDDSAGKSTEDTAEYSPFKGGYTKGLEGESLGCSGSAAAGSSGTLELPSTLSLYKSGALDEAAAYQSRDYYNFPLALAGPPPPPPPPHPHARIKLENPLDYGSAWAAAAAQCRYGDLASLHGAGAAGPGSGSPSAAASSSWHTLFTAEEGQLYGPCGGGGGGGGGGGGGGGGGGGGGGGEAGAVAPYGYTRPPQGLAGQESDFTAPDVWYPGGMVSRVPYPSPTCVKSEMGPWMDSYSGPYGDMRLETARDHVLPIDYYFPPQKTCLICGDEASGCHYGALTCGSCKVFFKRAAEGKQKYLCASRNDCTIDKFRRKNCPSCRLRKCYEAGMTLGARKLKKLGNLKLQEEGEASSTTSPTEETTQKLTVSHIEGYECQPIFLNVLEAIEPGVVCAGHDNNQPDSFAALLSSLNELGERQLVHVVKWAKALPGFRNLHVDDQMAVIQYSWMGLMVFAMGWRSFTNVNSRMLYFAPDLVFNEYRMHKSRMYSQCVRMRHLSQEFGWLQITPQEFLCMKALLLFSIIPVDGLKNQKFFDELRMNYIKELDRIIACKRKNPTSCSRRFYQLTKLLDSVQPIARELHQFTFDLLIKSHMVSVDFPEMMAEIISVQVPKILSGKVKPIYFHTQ

SMILES | outcome
C=CC(=O)OCCCCCCOC(=O)C=C | inactive
Nc1ccccc1C(=O)Oc1ccc2ccccc2c1 | inactive
CN(C)N | inactive
CCCCOP(=O)(O)OCCCC | inactive
C=CC(C)(C)O | inactive
c1cc(OCC2CO2)ccc1Cc1ccc(OCC2CO2)cc1 (stereo not given) | inactive

tested on: not listed separately; experiment: ATG_M_19_TRANS: Attagene TRANS-FACTORIAL HepG2 Assay for M19 Transcription Factor (Internal Marker) (AID 2282974); conditions: HepG2 Attagene TRANS-FACTORIAL M19 internal marker reporter
Procedure, shortened: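 Background-control readout: after 24 h chemical exposure of transfected HepG2 carrying GAL4-driven reporter units, RNA was reverse-transcribed, amplified, fluorescently labeled and sized by capillary electrophoresis; gain-of-signal fit against DMSO.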

SMILES | outcome
CCCCCCCCCCCC#N | inactive
O=C(NC(=O)c1c(F)cccc1F)Nc1ccc(Oc2ccc(C(F)(F)F)cc2Cl)cc1F | inactive
CC1CCCC1.[C-]#[O+].[C-]#[O+].[C-]#[O+].[Mn] | inactive
CCCCNP(N)(N)=S | inactive
CC(=O)C=Cc1ccccc1 | inactive
Nc1ccccc1C(=O)Oc1ccc2ccccc2c1 | inactive
CC(C)CCCCCCCOC(=O)c1ccccc1C(=O)OCCCCCCCC(C)C | inactive
N#CCNCC#N | inactive
CN1C[C@H](C(=O)N[C@]2(C)O[C@@]3(O)[C@@H]4CCCN4C(=O)[C@H](Cc4ccccc4)N3C2=O)C=C2c3cccc4[nH]cc(c34)C[C@H]21 | inactive
O=C(O)CCl | inactive
CC(O)CN(CC(C)O)CC(C)O (stereo not given) | inactive
Nc1cc(Cl)cc(Cl)c1 | inactive
O=[N+]([O-])c1ccc(Cl)cc1 | inactive
Cc1ccc(C)c2ccccc12 | inactive
C=CCO | inactive
COC(=O)COc1ccc(Cl)cc1Cl | inactive
CC(=O)c1cc2c(cc1C)C(C)(C)C(C)CC2(C)C (stereo not given) | inactive
c1cc(OCC2CO2)ccc1Cc1ccc(OCC2CO2)cc1 (stereo not given) | inactive
c1ccc2c(c1)CCCC2 | inactive
CCOC(=O)C1OC1(C)c1ccccc1 (stereo not given) | inactive
COc1ncc(F)c2nc(S(=O)(=O)Nc3c(F)cccc3F)nn12 | inactive
O=C(O)C(Br)Br | inactive

tested on: not listed separately; experiment: ATG_GAL4_TRANS: Attagene TRANS-FACTORIAL HepG2 Assay for GAL4 (Internal Marker) (AID 2282976); conditions: HepG2 Attagene TRANS GAL4 internal marker reporter
Procedure, shortened: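 In transfected human HepG2 liver cells dosed 24 h, GAL4 reporter mRNA serves as a baseline marker. Detection by RT-PCR with fluorescent capillary electrophoresis, activity fitted upward relative to DMSO.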

SMILES | outcome
CC(=O)C=Cc1ccccc1 | inactive
CCC(=O)c1ccc(Cl)cc1 | inactive
C=CC(=O)OC | inactive
CC(C)CCCCCCCOC(=O)c1ccccc1C(=O)OCCCCCCCC(C)C | inactive
N#CCNCC#N | inactive
CN(C)N | inactive
CN1C[C@H](C(=O)N[C@]2(C)O[C@@]3(O)[C@@H]4CCCN4C(=O)[C@H](Cc4ccccc4)N3C2=O)C=C2c3cccc4[nH]cc(c34)C[C@H]21 | inactive
COC(=O)COc1ccc(Cl)cc1Cl | inactive
CC(=O)c1cc2c(cc1C)C(C)(C)C(C)CC2(C)C (stereo not given) | inactive
c1ccc2c(c1)CCCC2 | inactive
COc1ncc(F)c2nc(S(=O)(=O)Nc3c(F)cccc3F)nn12 | inactive
CC(C)[C@@H](C(=O)O[C@@H](C#N)c1cccc(Oc2ccccc2)c1)c1ccc(Cl)cc1 | inactive
O=C(O)C(Br)Br | inactive
CCCCCCCCCCCCCCCC[N+](C)(C)C | inactive

target: Estrogen-related receptor gamma (Homo sapiens) (UniProt P62508); experiment: ATG_ERRg_TRANS: Attagene TRANS-FACTORIAL HepG2 Assay for human Estrogen-Related Receptor gamma (ERRg) (AID 2282977); conditions: HepG2 Attagene TRANS reporter, ERRg transactivation;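 further: hits increase reporter signal over DMSO so potencies reflect activators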
Procedure, shortened: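 HepG2 cells transiently transfected with multiplexed GAL4-UAS reporter units driven by chimeric NR-Gal4 proteins; 24 h exposure. Reporter mRNA quantified by RT-PCR, fluorescent labelling, HpaI digestion and capillary electrophoresis; gain of signal vs DMSO.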

Estrogen-related receptor gamma (Homo sapiens), sequence (P62508 whole entry, looked up, the tested form may be a part): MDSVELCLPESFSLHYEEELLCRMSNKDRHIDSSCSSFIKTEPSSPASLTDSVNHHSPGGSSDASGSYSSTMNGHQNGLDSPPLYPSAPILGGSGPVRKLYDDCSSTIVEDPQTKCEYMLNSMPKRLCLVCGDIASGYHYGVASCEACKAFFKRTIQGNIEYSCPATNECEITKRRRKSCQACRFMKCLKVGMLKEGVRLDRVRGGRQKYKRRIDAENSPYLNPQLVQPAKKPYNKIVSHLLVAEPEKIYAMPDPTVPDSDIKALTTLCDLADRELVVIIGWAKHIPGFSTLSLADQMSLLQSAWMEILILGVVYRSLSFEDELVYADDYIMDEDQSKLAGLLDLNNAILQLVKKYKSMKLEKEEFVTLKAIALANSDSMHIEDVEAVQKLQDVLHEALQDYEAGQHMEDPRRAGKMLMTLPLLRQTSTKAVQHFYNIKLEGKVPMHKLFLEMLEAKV

SMILES | outcome
CC(C)CCCCCCCOC(=O)c1ccccc1C(=O)OCCCCCCCC(C)C | inactive
N#CCNCC#N | inactive
O=[N+]([O-])C=Cc1ccccc1 | inactive
Nc1ccc(Cl)c(Cl)c1 | inactive
O=C(O)CCl | inactive
COC(=O)COc1ccc(Cl)cc1Cl | inactive
C=CC(=O)OCCCCOC(=O)C=C | inactive
O=[N+]([O-])c1cc([N+](=O)[O-])c2ccccc2c1 | inactive

target: Glucocorticoid receptor (Homo sapiens) (UniProt P04150); experiment: ATG_GR_TRANS: Attagene TRANS-FACTORIAL HepG2 Assay for human Glucocorticoid Receptor (GR) (AID 2282978); conditions: HepG2 Attagene TRANS GR reporter, mRNA transcription;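 further: activators score as hits since higher reporter transcript over DMSO is fitted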
Procedure, shortened: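 Readout is reporter transcript from a chimeric GR-Gal4 acting on GAL4-UAS in transfected human HepG2 liver cells after 24 h exposure, quantified by RT-PCR and capillary electrophoresis. Activation fitted upward against DMSO.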

Glucocorticoid receptor (Homo sapiens), sequence (P04150 whole entry, looked up, the tested form may be a part): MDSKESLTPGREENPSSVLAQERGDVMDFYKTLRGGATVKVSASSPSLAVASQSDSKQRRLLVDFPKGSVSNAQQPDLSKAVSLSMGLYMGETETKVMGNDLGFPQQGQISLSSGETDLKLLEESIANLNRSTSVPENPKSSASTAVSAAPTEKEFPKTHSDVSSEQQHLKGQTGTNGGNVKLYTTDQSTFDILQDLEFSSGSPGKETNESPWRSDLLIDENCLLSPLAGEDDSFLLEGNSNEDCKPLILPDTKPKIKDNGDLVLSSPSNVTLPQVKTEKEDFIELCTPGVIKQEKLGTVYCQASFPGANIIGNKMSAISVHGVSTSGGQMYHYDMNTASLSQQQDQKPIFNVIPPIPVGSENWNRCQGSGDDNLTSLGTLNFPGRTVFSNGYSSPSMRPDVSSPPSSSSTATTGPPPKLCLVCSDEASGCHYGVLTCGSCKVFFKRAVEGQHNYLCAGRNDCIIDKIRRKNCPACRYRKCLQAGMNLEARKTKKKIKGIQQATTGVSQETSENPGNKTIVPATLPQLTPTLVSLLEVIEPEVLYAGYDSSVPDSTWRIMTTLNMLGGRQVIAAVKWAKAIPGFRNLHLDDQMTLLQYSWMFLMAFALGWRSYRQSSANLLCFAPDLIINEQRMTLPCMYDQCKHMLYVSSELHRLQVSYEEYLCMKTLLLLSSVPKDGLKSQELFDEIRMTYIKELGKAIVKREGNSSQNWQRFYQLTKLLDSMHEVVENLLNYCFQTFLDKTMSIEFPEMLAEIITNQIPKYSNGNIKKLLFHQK

SMILES | outcome
CCCCCCCCCCCC#N | inactive
CC1CCCC1.[C-]#[O+].[C-]#[O+].[C-]#[O+].[Mn] | inactive
CCC(=O)c1ccc(Cl)cc1 | inactive
Nc1ccccc1C(=O)Oc1ccc2ccccc2c1 | inactive
CC(C)CCCCCCCOC(=O)c1ccccc1C(=O)OCCCCCCCC(C)C | inactive
CN(C)N | inactive
CN1C[C@H](C(=O)N[C@]2(C)O[C@@]3(O)[C@@H]4CCCN4C(=O)[C@H](Cc4ccccc4)N3C2=O)C=C2c3cccc4[nH]cc(c34)C[C@H]21 | inactive
CCCCOP(=O)(O)OCCCC | inactive
CC(O)CN(CC(C)O)CC(C)O (stereo not given) | inactive
O=[N+]([O-])c1ccc(Cl)cc1 | inactive
C=CCO | inactive
[CH3][Sn]([Cl])([Cl])[Cl] | inactive
c1cc(OCC2CO2)ccc1Cc1ccc(OCC2CO2)cc1 (stereo not given) | inactive
c1ccc2c(c1)CCCC2 | inactive
CCOC(=O)C1OC1(C)c1ccccc1 (stereo not given) | inactive
COc1ncc(F)c2nc(S(=O)(=O)Nc3c(F)cccc3F)nn12 | inactive
O=[N+]([O-])c1cc([N+](=O)[O-])c2ccccc2c1 | inactive
O=C(O)C(Br)Br | inactive

target: Bile acid receptor (Homo sapiens) (UniProt Q96RI1); experiment: ATG_FXR_TRANS: Attagene TRANS-FACTORIAL HepG2 Assay for Farnesoid X Receptor (FXR) (AID 2282979); conditions: HepG2 Attagene TRANS FXR-GAL4 reporter transcription;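 further: hits raise reporter mRNA above DMSO so AC50 marks FXR activation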
Procedure, shortened: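 Reporter transcripts from transfected HepG2 cells were measured 24 h after dosing, using RT-PCR with capillary electrophoresis of 6-FAM-labelled fragments. The read-out reflects activity of exogenous FXR-Gal4 chimera on GAL4-UAS units, with induction relative to DMSO.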

Bile acid receptor (Homo sapiens), sequence (Q96RI1 whole entry, looked up, the tested form may be a part): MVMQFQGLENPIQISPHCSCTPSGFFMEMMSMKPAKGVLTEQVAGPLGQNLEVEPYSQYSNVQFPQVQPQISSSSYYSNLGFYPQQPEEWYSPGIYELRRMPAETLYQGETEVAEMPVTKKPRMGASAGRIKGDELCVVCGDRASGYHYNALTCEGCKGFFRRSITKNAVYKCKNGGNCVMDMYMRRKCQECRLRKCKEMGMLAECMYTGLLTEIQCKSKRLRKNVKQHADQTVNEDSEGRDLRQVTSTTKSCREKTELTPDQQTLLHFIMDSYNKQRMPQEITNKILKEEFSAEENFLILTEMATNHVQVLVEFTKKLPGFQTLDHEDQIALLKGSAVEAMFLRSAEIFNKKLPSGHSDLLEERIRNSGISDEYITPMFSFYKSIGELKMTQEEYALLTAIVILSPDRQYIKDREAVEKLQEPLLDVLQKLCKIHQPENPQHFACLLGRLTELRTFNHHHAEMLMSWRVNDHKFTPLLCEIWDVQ

SMILES | outcome
CCCCCCCCCCCC#N | inactive
O=C(NC(=O)c1c(F)cccc1F)Nc1ccc(Oc2ccc(C(F)(F)F)cc2Cl)cc1F | inactive
CCCCNP(N)(N)=S | inactive
C=CC(=O)OC | inactive
CC(C)CCCCCCCOC(=O)c1ccccc1C(=O)OCCCCCCCC(C)C | inactive
CN1C[C@H](C(=O)N[C@]2(C)O[C@@]3(O)[C@@H]4CCCN4C(=O)[C@H](Cc4ccccc4)N3C2=O)C=C2c3cccc4[nH]cc(c34)C[C@H]21 | inactive
CCCCOP(=O)(O)OCCCC | inactive
CC(O)CN(CC(C)O)CC(C)O (stereo not given) | inactive
CC(=O)c1cc2c(cc1C)C(C)(C)C(C)CC2(C)C (stereo not given) | inactive
Nc1ccc(-c2ccc(N)c(N)c2)cc1N | inactive
c1ccc2c(c1)CCCC2 | inactive
O=C(O)C(Br)Br | inactive
